The full ranking holds about 68,000 sequences; the median of “fluorescence intensity (a.u.)” is about 9,100, and the highest 2% start at about 16,000. This excerpt belongs to a sample that is enriched for the highest values.

The target of the test is OsWRKY34 (Oryza sativa, UniProt Q0JBA9 1-250). Kind of test: protein-binding microarray (RPBM); PBS, 2% BSA, 51.3 ng/ul salmon testes DNA, 50 uM zinc acetate, 200 nM TF, 25 C, 1 h; high values mean tight binding. Conditions: protein: recombinant; tags: N-terminal polyhistidine and DsRed monomer fusion (pET32a); label: CyDye5-dUTP incorporated in the synthesized complementary strand; 3' TTTTT single-stranded linker to array surface; dsDNA, one strand shown. In a few lines: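 Per-feature fluorescence intensity (arbitrary units), read on an Axon 4000B scanner, is the binding signal. Transcription factors carrying an N-terminal polyhistidine tag and DsRed fusion were expressed in E. coli BL21-CodonPlus and purified on Ni–NTA. A custom Agilent array, made double-stranded by primer extension with Cy5-dUTP and blocked with 2% BSA, was incubated with 200 nM protein in PBS, 2% BSA, salmon testes DNA and 50 µM zinc acetate at 25 °C for 1 h and then washed.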
OsWRKY34, sequence (Q0JBA9 entry or part of it): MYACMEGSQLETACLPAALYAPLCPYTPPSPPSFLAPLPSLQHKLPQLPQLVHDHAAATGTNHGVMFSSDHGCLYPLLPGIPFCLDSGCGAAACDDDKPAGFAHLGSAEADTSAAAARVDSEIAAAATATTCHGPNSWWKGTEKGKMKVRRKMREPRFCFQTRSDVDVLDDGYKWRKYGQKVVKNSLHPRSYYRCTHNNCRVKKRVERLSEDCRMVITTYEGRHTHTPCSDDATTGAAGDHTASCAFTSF
As for “GTGGGCATGATTTTCTTCTGTTTTCTCGTTTTAATTTTTTCGGAGTCACCTAGTGCAG”, the binding signal was 20100 fluorescence intensity (a.u.).

Turning to “ACTGCCCTTATCATTTCCGATTCCGTTTCCGAGAAAATATCGGAGTCACCTAGTGCAG”, the binding signal is 9240 fluorescence intensity (a.u.).

“ATATATATATATATATATATATATATATATATAGGGACAGCGGAGTCACCTAGTGCAG”: the binding signal was 9530 fluorescence intensity (a.u.).

On to “TACTATACCACTTACTACTAAGTATTCTGCGCACAAACAGCGGAGTCACCTAGTGCAG”, for which the binding signal is 10800 fluorescence intensity (a.u.).

With “AGCCAGTTTTCTCCACCCTCGTTTTCCGCGCACATGTTTTCGGAGTCACCTAGTGCAG”, the binding signal is 17600 fluorescence intensity (a.u.).

Regarding “GGTGGTTCTGTGAGCCCGCGGGGTTGGGGTTGGGGCCTGGCGGAGTCACCTAGTGCAG”, the binding signal was 12900 fluorescence intensity (a.u.).

With “TACTCGTTTGGTTGTAATTTTTTTCCGCGTCTTTTCATCTCGGAGTCACCTAGTGCAG”, the binding signal is 11200 fluorescence intensity (a.u.).

For “CAGTTTGAGTTTTTGTTAGTTATTTCGTTTATTTTTTTTTCGGAGTCACCTAGTGCAG”, the binding signal was 12300 fluorescence intensity (a.u.).

Take “GGTTTTTCCTAGTTTTGAGATTTACGTGCTATTTTGTGAACGGAGTCACCTAGTGCAG”: the binding signal is 8950 fluorescence intensity (a.u.).

As to “AACGTACTAATGCATGACACCGTTGACTTTTTTTCAACGTCGGAGTCACCTAGTGCAG”, the binding signal is 40400 fluorescence intensity (a.u.).

With “GCGGTGGAGAGTGGTGGGAGGTTGGGGAGAAGGCGGCGGCCGGAGTCACCTAGTGCAG”, the binding signal was 14800 fluorescence intensity (a.u.).

Regarding “TCTCAATTGCACCTCATTTAATCCTCATTTTTCATCTTTTCGGAGTCACCTAGTGCAG”, the binding signal is 11800 fluorescence intensity (a.u.).

Take “CTCTCTCATCTGATTCTTGCGTTTTTCCTGTGGTCCAATCCGGAGTCACCTAGTGCAG”: the binding signal was 12000 fluorescence intensity (a.u.).

As for “GAGGGTGGGTGCTTGCTGGCCAGACATTAAAACAATGTGTCGGAGTCACCTAGTGCAG”, the binding signal was 9670 fluorescence intensity (a.u.).

For “TCTCAGCAGGGGAGGGGAGGGGAGGGGATCCTGGTGAGGTCGGAGTCACCTAGTGCAG”, the binding signal is 15700 fluorescence intensity (a.u.).

Consider “TCCGTTTCGAAATGCTTGACGCCGTTGACTTTTTTAAACACGGAGTCACCTAGTGCAG”, for which the binding signal is 19400 fluorescence intensity (a.u.).

On to “AATCACCTCCCTTATCTTACCTGCATGACAAATGCCTCGACGGAGTCACCTAGTGCAG”, for which the binding signal was 8590 fluorescence intensity (a.u.).

As for “TGCGGCTTTGATTTGCGGGGTTCACACACGAGTAATTGCACGGAGTCACCTAGTGCAG”, the binding signal is 10900 fluorescence intensity (a.u.).

For “CGAGTCGAGCTTTTCTTTCTTTGGTTGGTTGGTTGGTGTTCGGAGTCACCTAGTGCAG”, the binding signal was 19600 fluorescence intensity (a.u.).

On to “AACCACCCCGCGTTTCCAGTCTCCACCACATCAACTCCCCCGGAGTCACCTAGTGCAG”, for which the binding signal was 10200 fluorescence intensity (a.u.).

Turning to “CATTATTAAAATATATATGTGTTACATTCGGTATTATATTCGGAGTCACCTAGTGCAG”, the binding signal was 8650 fluorescence intensity (a.u.).

With “GCGCGCGCCGGCCTCCGTCTTCCTCCGCGGGTGCGCCACCCGGAGTCACCTAGTGCAG”, the binding signal was 10400 fluorescence intensity (a.u.).

For the sequence “GTTCATTTTCATGTTATTTTTCATGTAACTACATTATTATCGGAGTCACCTAGTGCAG”, the binding signal is 8990 fluorescence intensity (a.u.).

“GTGATGTTCATGCGACAATGTGTTTCTTCCTGGACATATTCGGAGTCACCTAGTGCAG”: the binding signal was 8050 fluorescence intensity (a.u.).

For the sequence “TATTTTTTGGTTGTCCTTTGTTTTTTTAAAAAATATTTGTCGGAGTCACCTAGTGCAG”, the binding signal is 8170 fluorescence intensity (a.u.).

As for “GTCCCGGGCACCGACCACGATCCGTTCCCGCCACACAAACCGGAGTCACCTAGTGCAG”, the binding signal is 8080 fluorescence intensity (a.u.).

Take “TTCTTTGTTGGATTGATGATCGCTTTTGTGTGGGAGAGGTCGGAGTCACCTAGTGCAG”: the binding signal was 9380 fluorescence intensity (a.u.).

Turning to “ACGGTGGCGTTGTGCCCTGTGATGGTGTCCGCGTTGTGTCCGGAGTCACCTAGTGCAG”, the binding signal was 8990 fluorescence intensity (a.u.).

As for “TTCTTTTCTTTTTTTCTTTGCGGGGATTTCATATAGGATTCGGAGTCACCTAGTGCAG”, the binding signal was 8510 fluorescence intensity (a.u.).

With “GGCAACCACGTAATTCCCTCCCTTTTCAGTTACTCATCAACGGAGTCACCTAGTGCAG”, the binding signal was 9620 fluorescence intensity (a.u.).

Consider “ATCATTCCTAACTGCCTGGTCGTACTTCTCTGTATTTTGTCGGAGTCACCTAGTGCAG”, for which the binding signal is 17500 fluorescence intensity (a.u.).

For the sequence “TGTGAGTAGTTTGTGGTTGGGAGTGTAACGGGTGGGGTGGCGGAGTCACCTAGTGCAG”, the binding signal was 16900 fluorescence intensity (a.u.).

Take “AAAATTCCTAAAACTACTTGCTACTATTCTCTCTCCAACTCGGAGTCACCTAGTGCAG”: the binding signal was 8240 fluorescence intensity (a.u.).

“ACACGATATAGTCATTGCAATTATCACGGATCCAGGTCCTCGGAGTCACCTAGTGCAG”: the binding signal is 8560 fluorescence intensity (a.u.).

With “CCTCATCCGCTGCTCTGCTCCCACCATTGCTGCTCTCTCTCGGAGTCACCTAGTGCAG”, the binding signal is 17700 fluorescence intensity (a.u.).

For “CACACACTCTCCGGTTTTTTTTTCCTTTTCATTTTTTTCTCGGAGTCACCTAGTGCAG”, the binding signal was 28000 fluorescence intensity (a.u.).

In the case of “TGTATTTGACTGTTACTGCTTTTGGATTTTGTTTCATTTTCGGAGTCACCTAGTGCAG”, the binding signal was 17500 fluorescence intensity (a.u.).

Regarding “GATATACACACTTAGCTCTCCTACTGTGAGAATTCTCTTCCGGAGTCACCTAGTGCAG”, the binding signal is 9480 fluorescence intensity (a.u.).

In the case of “AAACTTAGCAAGAGCTCTGACCTATTGGAAAATTTTCTTTCGGAGTCACCTAGTGCAG”, the binding signal was 9480 fluorescence intensity (a.u.).

Consider “ATTTCTAACTTTTTTTCCCATTGTTTTGTTTGTCTTATTTCGGAGTCACCTAGTGCAG”, for which the binding signal is 8920 fluorescence intensity (a.u.).

In the case of “TGTTGTTGACTTTTAAACACATGTTTGATCATTTGTCTTACGGAGTCACCTAGTGCAG”, the binding signal is 14600 fluorescence intensity (a.u.).

Consider “TGCTGTGGTGTGGTGTGGTGTGAATTTTGTTGATTGGTCGCGGAGTCACCTAGTGCAG”, for which the binding signal was 8750 fluorescence intensity (a.u.).

With “GCTAGCGCTGCCGCCCTACTCTTGATCCTAAATATTCATTCGGAGTCACCTAGTGCAG”, the binding signal was 8210 fluorescence intensity (a.u.).

The values above are taken from PMC7819943, “Rice protein-binding microarrays: a tool to detect cis-acting elements near promoter regions in rice”.
